Measured values as given in PubChem BioAssay AID720609 (Broad Institute, 2013).
Measured potencies and affinities stand elsewhere. Activity calls are given as the source filed them.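 How the source made its calls: active means viability signal falls with a fitted half-maximal concentration at or below a set limit at all three treatment times; inconclusive means treatment times disagree, or a flat partial drop, or poor fit; inactive means inactive at every treatment time.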

Test: HeLa cell viability over time, late-stage follow-up, mechanism study for HRAS target identification, CellTiter-Glo ATP luminescence, 8-48 h, dry powder (AID 720609)
Conditions: series mostly up to 35 µM

In the case of Cc1onc(C(=O)N2CCN(C(c3ccncc3)c3ccncc3)CC2)c1[N+](=O)[O-], the outcome is reported as “inactive”.
With CCC(=O)N(c1ccc(OC)c(Cl)c1)C(C(=O)NCCc1ccccc1)c1cccs1 (configuration not stated) the outcome was “inactive”.
